FMDV antiviral: antivirals against foot and mouth disease virus; FMDV antiviral cell-based qHTS; Potency, µM (doses to about 57.9 µM), for inactives: at the top dose activity change, negative = inhibition, hits mostly inhibitors; hit rate 1.2% among 410,000; calls by dose curve; tested in HEK293T cells; further: read-out not given here; potency means the concentration at half of the fitted maximal effect; on the % scale 0 is the no-effect control and ±100 the full control effect; nearly all actives have a fitted effect of over 45% in size
LASV entry inh: Lassa virus entry inhibition; Lassa virus pseudotype entry inhibition, cell reporter; Potency, µM (series often up to 37.9 µM), inactives show top-dose activity change, negative = inhibition, most hits filed as inhibitors; hit rate 1.2% among 300,000; calls by dose curve; tested in HEK293 cells; further: potency means the concentration at half of the fitted maximal effect; on the % scale 0 is the no-effect control and ±100 the full control effect; nearly all actives have a fitted effect of over 50% in size
Marburg entry inh: inhibitors of Marburg virus binding or cell entry; AID 540276; hit rate 1.8% among 300,000; Potency, µM (doses to about 37.8 µM), for the others: at the top dose activity change, negative = inhibition, most hits filed as inhibitors; Marburg virus pseudotyped entry inhibition, cell reporter; calls by dose curve; tested in HEK293 cells; further: potency means the concentration at half of the fitted maximal effect; on the % scale 0 is the no-effect control and ±100 the full control effect
HCMV antiviral: blocks human cytomegalovirus replication; HFF cells, HCMV-luciferase reporter, 72 h; hits give low values; activity change, negative = inhibition, % at 57.5 µM; hit rate 4.5% among 410,000; AID 1259415; in the data active means activity change below about -60%; inconclusive means no clear call, values can overlap the other calls; inactive means above about -39%; further: on the % scale 0 is the no-effect control and ±100 the full control effect
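HFF cells seeded 16 h at 37C, treated with compounds, infected with luciferase-reporter HCMV at MOI 1 PFU/cell; luciferase read at 72 h post infection, normalized to buffer-only and Salinomycin controls.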
HCV inhibitor: HCV inhibition | Potency, µM (highest dose often 41.8 µM), for the others: at the highest dose activity change, negative = inhibition, actives largely listed as inhibitors | Huh7.5.1 HCVcc-Cre infection, luciferase reporter, 44 h | AID 651820 | hit rate 3.4% among 340,000; active means well fitted inhibition curve with a large enough effect; inconclusive means small, poorly fitted or top-dose-only effect, or another doubt; inactive means no such curve, though single readings can be large or run the other way; further: potency means the concentration at half of the fitted maximal effect; on the % scale 0 is the no-effect control and ±100 the full control effect
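1,000 cells/well; 4 h culture; + compound; + HCVcc-Cre (~0.5 moi); 44 h; luciferase substrate, RT 15 min; read 15 sec.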
SARS PLP yeast: inhibitors of SARS-CoV papain-like protease in yeast | S. cerevisiae expressing SARS-CoV PLpro, growth rescue | Potency, µM (titrated, usually from 32.9 µM), for inactives: at the top dose activity, positive = growth rescue, hits mostly activators | hit rate 0.19% among 330,000 | AID 485353; calls by dose curve; further: potency means the concentration at half of the fitted maximal effect; 0% is about no effect; nearly all actives have a fitted effect of over 55% in size
* marks the source's active call; other numbers are inactive results; ? = inconclusive; · = no result given; [ ] = another dose, or the depositor's remark. Sampled rows, rich in hits. Any-hit rate of the full collection: about 8%.

SMILES	FMDV antiviral	LASV entry inh	Marburg entry inh	HCMV antiviral	HCV inhibitor	SARS PLP yeast
Cc1nn(CC(=O)Nc2ccc3c(c2)nc(CCN2CCCCC2)n3C)c(=O)c2ccccc12	-23%	20%	?	-63*	?	-6%
COc1ccccc1C(=O)NCCn1cc(SCC(=O)Nc2cc(C)on2)c2ccccc21	-21%	?	-13%	-39	32µM*	7%
CC(=O)/C(C#N)=C1\NC(=O)C(Cc2ccc(F)cc2)S1 (stereo not given)	-6%	?	?	-83*	-4%	1%
COC(=O)C1=C(c2ccccc2OCc2ccccc2)C[C@@H]2CC[C@H]1N2C(=O)NCc1ccc([N+](=O)[O-])cc1	-14%	·	·	15	13µM*	-4%
COc1ccc(CN=C2NN=C(c3ccc(Cl)cc3)CS2)cc1	53%	2%	23%[46.1 µM]	-28	-1%	-1%
COc1ccc(CCNC(=O)Cn2cc(S(=O)(=O)Cc3ccc(F)cc3)c3ccccc32)cc1OC	-19%	-8%[46.1 µM]	·	0	·	·
O=c1c(-c2ccccc2)nc2cnc(N3CCNCC3)nc2n1C1CC1	-13%	·	·	·	·	·
CCOC(=O)c1c(CSc2ccc(C)cc2)n(C)c2cc(Br)c(O)c(CN(C)C)c12	?	·	·	-63*	?	-4%
CCN(CC)/N=N/C1=C2C(C)=CC(C)=NC2N=N1 (stereo not given)	·	·	11%	·	·	·
CCC1CCCCN1C(=O)Cn1c(=O)n(CCCCCC(=O)NCc2ccccc2Cl)c(=O)c2sccc21 (stereo not given)	-4%	-19%[46.1 µM]	-11%[46.1 µM]	2	·	·
CCOC(=O)c1[nH]c2c(c1C)C(=O)CC(c1ccco1)C2 (stereo not given)	0%	·	·	-81*	?	-7%
CCC1CN(CC(=O)NC(c2ccccn2)C(F)(F)F)Cc2cc(OC)ccc2O1 (stereo not given)	-8%	·	·	·	·	·
CN(C)C/C=C(/c1ccc(Br)cc1)c1cccnc1	-10%	-23%	7.1µM*	-2	?	·
Cc1cc2cc(C)c3nnc(SCc4ccccn4)n3c2cc1C	-35%	9%	1%	-65*	?	-19%
CC(CCc1ccccc1)NC(=O)CSc1n[nH]c(-c2ccccc2)n1 (stereo not given)	-16%	?	·	-28	·	·
CCOc1ccc(Nc2nc3ccccc3n3nnnc23)cc1	7%	·	·	-19	13%	-4%
CN(C)c1cc[n+](Cc2c(Cl)cccc2Cl)cc1	?	?	?	-87*	?	-19%
C=CCN1CC[C@]23c4c5ccc(O)c4O[C@@H]2/C(=N/N=C2\CC[C@@]4(O)C6Cc7ccc(O)c8c7[C@@]4(CCN6CC=C)[C@@H]2O8)CC[C@@]3(O)C1C5	·	16µM*	4.5µM*	·	·	·
C=CCN(c1ccccc1)S(=O)(=O)c1ccc2c(c1)NC(=O)C(C)S2 (stereo not given)	-25%	·	·	3	-22%	32%
CCOC(=O)C1CCCN(C(=O)/C=C/c2ccc(Cl)cc2)C1 (stereo not given)	-22%	?	2%	-26	-2%	-1%
Cc1cccn2c(=O)c3cc(C(=O)NCCc4ccccc4)c(=N)n(Cc4ccco4)c3nc12	-5%	?	?	?	?	1%
COc1ccc(-c2cc(C)no2)cc1S(=O)(=O)N1CCOc2ccc(Cl)cc21	13%	8%[46.1 µM]	·	?	-2%	2%
CC(C)=CCN1C(=O)[C@@]2(CC(C)=CC[C@@H](COc3ccccc3)O2)c2ccccc21	·	?	3%[14.2 µM]	·	·	·
O=C(/C=C/c1ccccc1)c1ccccc1	?	0%	-4%	-17	10µM*	-3%
Cc1ccc(NC(=O)c2c(C(F)(F)F)nn(C)c2SCc2cccc(C(F)(F)F)c2)cc1C	-27%	?	?	-88*	?	-8%
SMILES	FMDV antiviral	LASV entry inh	Marburg entry inh	HCMV antiviral	HCV inhibitor	SARS PLP yeast
CCCc1nc2cccnc2n1C1CCN(C(=O)Cn2nccc2C)CC1	9%	·	·	·	·	·
O=[N+]([O-])c1ccc(Cl)c(C2Nc3cccc4cccc(c34)N2)c1	-23%	1%	-26%	-81*	-29%	-9%
CC(C)=CCCC(C)=CCON=C1C[C@@H](O)[C@@H](O)[C@@H]2[C@H]3C(=O)N(Cc4ccccc4)C(=O)[C@@H]3CC[C@@H]12	·	·	3%[14.2 µM]	·	·	·
Cc1cc(/C=C(\C#N)C(=O)Nc2ccc(F)cc2)c(C)n1-c1ccc(N2CCOCC2)c([N+](=O)[O-])c1	?	-34%	?	-79*	?	2%
COc1ccccc1N1C(=O)C2CCC(c3ccccc3)CC2C1=O (stereo not given)	22µM*	?	6%	-18	4%	25%
CCN(CC)CCNC(=O)c1ccc(NC(=O)c2cccc(S(=O)(=O)N3CCCCCC3)c2)cc1	6%	?	?	29	?	·
CCCNC(=O)c1ccc(CN2CCc3ccccc3C2)cc1	0%	7%	-11%	20	-19%	-15%
COc1ccc(CCNC(=O)c2c(C)nn(CC(C)C)c2Cl)cc1	1%	2.2µM*	-9%	-12	-25%	-7%
Cc1cccc(NC2=Nc3ccccc3N3C2=Nc2c(c(C)nn2-c2ccccc2)C3c2ccc(O)c(O)c2)c1 (stereo not given)	-22%	?	-27%	-97*	?	3%
CCc1ccc(NC(=O)CC2C(=O)N(c3ccc(Cl)cc3)C(=O)N2Cc2cccs2)cc1 (stereo not given)	-1%	-10%[46.1 µM]	·	42	·	·
CN1CCN(CC(O)COc2ccc(C34CC5CC(CC(C5)C3)C4)cc2)CC1 (stereo not given)	-9%	3%	?	?	10µM*	-2%
CC(=O)Nc1ccc(N/C(N)=N/c2nc(C)cc(C)n2)cc1	-24%	9%	-19%[46.1 µM]	40	-7%	-2%
COc1ccc2c(c1)c(CC(=O)NCc1cc([N+](=O)[O-])ccc1O)c(C)n2C(=O)c1ccc(Cl)cc1	40µM*	8%	-10%	·	?	6%
Cc1ccc(NC(=O)CN2C(=O)CSc3ccc(S(=O)(=O)N(C)C)cc32)cc1C	4%	19%[46.1 µM]	·	1	·	·
Cc1cc(Cl)c(S(=O)(=O)Nc2ccc3c(c2)OCCO3)cc1OCC(=O)NC1CCCCC1	?	-51%	?	-70*	-19%	0%
